# From PubChem BioAssay
# The list is not random: actives were taken first. Their share in the collection is about 1.2%.
# sEH inhibitor: soluble epoxide hydrolase inhibitors, primary screen, biochemical, human sEH; AID 707, 2007; hit rate 0.34% among 91,000; inhibition, % at 2 µM; recombinant human sEH enzymatic activity assay; in the data active = inhibition above about 80%
# Target sequence (P34913 whole entry, looked up): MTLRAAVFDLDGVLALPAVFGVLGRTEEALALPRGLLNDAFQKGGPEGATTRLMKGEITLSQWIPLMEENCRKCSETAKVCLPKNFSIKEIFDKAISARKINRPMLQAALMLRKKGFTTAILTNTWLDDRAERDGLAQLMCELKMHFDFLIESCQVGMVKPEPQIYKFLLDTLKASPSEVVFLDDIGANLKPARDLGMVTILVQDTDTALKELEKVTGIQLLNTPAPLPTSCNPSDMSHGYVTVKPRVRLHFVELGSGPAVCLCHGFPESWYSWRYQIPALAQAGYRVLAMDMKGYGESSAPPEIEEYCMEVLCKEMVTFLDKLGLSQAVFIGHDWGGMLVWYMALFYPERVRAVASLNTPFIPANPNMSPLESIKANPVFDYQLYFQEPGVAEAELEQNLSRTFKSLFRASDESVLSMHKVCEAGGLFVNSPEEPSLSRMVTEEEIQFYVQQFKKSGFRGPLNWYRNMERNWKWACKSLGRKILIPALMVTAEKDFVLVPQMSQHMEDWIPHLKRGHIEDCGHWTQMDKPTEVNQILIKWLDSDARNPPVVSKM
# HUVEC tox IL1B: cytotoxicity in IL-1B stimulated HUVEC, primary screen, cytotoxicity control for IL-1B NFkB translocation project, imaging, Hoechst nuclear count, IL-1B stimulus | hit rate 0.41% among 94,000 | AID 845, 2007 | HUVEC cell count loss | cell count reduction, % at 2 µM;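 active = cell count reduction more than 3 SD above the screen-wide mean, cut at about 70% in these data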;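 note: normalized per plate to untreated control cells as the no-loss baseline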
# NFkB transloc inh: inhibitors of IL-1B driven NFkB p65 nuclear import, primary screen, imaging, HUVEC, IL-1B stimulus, high-content imaging | HUVEC IL-1B NFkB p65 nuclear translocation imaging | inhibition, % at 2 µM | hit rate 0.43% among 94,000 | AID 796, 2007;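 active = inhibition above about 30% together with a positive call from visual inspection of the well image, limit read from the data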;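 note: nuclear over cytoplasmic p65 intensity ratio measured by imaging; 0% = IL-1B stimulated DMSO wells and 100% = unstimulated DMSO wells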
# sEH activator: soluble epoxide hydrolase activators, primary screen, biochemical, human sEH; hit rate 0.04% among 91,000; activation, % at 2 µM; Bifunctional epoxide hydrolase 2 (Homo sapiens), P34913; purified human sEH enzymatic activity, activator screen; in the data active = activation above about 37%
# NFkB transloc pot: enhancers of NFkB p65 translocation in HUVEC – imaging, IL-1B stimulus, high-content imaging, primary screen; HUVEC IL-1B NFkB p65 nuclear translocation imaging; activation, % at 2 µM; hit rate 0.3% among 94,000;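 active = activation above 40%, about the mean plus 3 SD, also judged a hit on visual image review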;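 note: percent activation is computed from the nuclear over cytoplasmic p65 intensity ratio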
# * hit, by the source's call; nt = no result shown.
SMILES,sEH inhibitor,HUVEC tox IL1B,NFkB transloc inh,sEH activator,NFkB transloc pot
O=C(NCc1ccncc1)C1CCN(S(=O)(=O)Cc2ccccc2)CC1,6,3,-12,-6,12
COc1ccc(OCC(=O)N2CCN(C(=O)c3ccco3)CC2)cc1,-37,-7,-4,41*,4
CCCCCCCCCCOC(=O)c1csc2nnsc12,-10,-1,-13,9,13
Cc1ccc(-c2cnn(-c3cccc([N+](=O)[O-])c3)c2N)cc1,-11,-21,-4,14,4
COc1ccc(CC(=O)Nc2ccc(-c3nnc(-c4ccccc4)o3)cc2)cc1OC,20,-14,91*,-21,-91
CCCN1CN(Cc2ccccc2)CC2=C1CC(C)(C)CC2=O,0,-12,-1,-2,1
COc1ccc(OC)c(C2C(C(=O)Nc3cccnc3)=C(C)NC3=C2C(=O)CCC3)c1 (stereo not drawn),1,-21,-42,-3,42*
Cc1onc(-c2c(F)cccc2Cl)c1C(=O)OCn1nnc2ccccc2c1=O,3,-108,-18,-8,18
Cc1cccc(OCC(=O)O/N=C(\N)Cc2cccs2)c1,1,-12,4,0,-4
[O-][n+]1c2c(c3c4non(O)c4ccc31)CCCC2,-1,88*,23,1,-23
Cc1cc(C)cc(OCCCCCNCCO)c1,8,-6,4,-8,-4
CC(C)C(NS(=O)(=O)c1cccs1)C(=O)NCCN1CCN(c2ccccc2)CC1 (stereo not drawn),-5,4,33*,3,-33
Cc1ccc(-n2nc3c(c2NC(=O)c2ccc4c(c2)OCO4)CSC3)cc1,5,93*,98*,-5,-97
CCOC(=O)C(C(=O)NCc1ccc(F)cc1)c1ncc(C(F)(F)F)cc1Cl (stereo not drawn),7,86*,20,-9,-19
CCN(CC)S(=O)(=O)c1cccc(C(=O)NCCc2ccccc2)c1,81*,13,-6,-81,6
O=C(Oc1ccccc1-c1nnco1)c1ccccc1,-4,-17,-4,5,4
COc1ccccc1N1CCN(C(=O)c2cc(-c3ccc(C)cc3)on2)CC1,7,-13,-2,-7,2
Cc1ccccc1C(=O)N1CCN(c2ccc(NC(=O)CSc3ccc(Cl)cc3)cc2)CC1,86*,-11,-14,-85,14
COC(Cc1n[nH]c(=S)n1-c1ccc(Cl)cc1)OC,8,-18,-4,-5,4
Cc1ccc(N(C(=O)C2CCCC2)C2C=CS(=O)(=O)C2)cc1C (stereo not drawn),2,-20,-44,0,44*
Cc1ccc(C)c2[nH]c(=O)c(CCNC(=O)c3ccc(Br)o3)cc12,7,-11,43*,-4,-43
CCn1c(SCC(=O)N2c3ccccc3CC2C)nnc1-c1ccco1 (stereo not drawn),9,-13,45*,-10,-45
COC(=O)CN1C(=O)CSc2ncccc21,-3,-13,-49,5,52*
CCCc1cc(=O)oc2cc(C)cc(OCC(=O)O)c12,-9,-1,-13,9,13
O=[N+]([O-])c1nn(-c2ccc3c(c2)OCCO3)n(O)c1=NC1CCCCC1,-1,1,-3,1,1
SMILES,sEH inhibitor,HUVEC tox IL1B,NFkB transloc inh,sEH activator,NFkB transloc pot
CC(C)(C)/C(O)=C(/C#N)c1nc2ccccc2[nH]1,6,18,-8,-4,8
CCOc1cc(N2CCOCC2)c(OCC)cc1NC(=O)CSc1cccc[n+]1[O-],-16,-13,-70,13,70*
CCN(CC)S(=O)(=O)c1cccc(C(=O)OCC(=O)Nc2ccccc2OC(F)F)c1,1,-62,43*,2,-43
COc1ccc(C2C(C(C)=O)=C(C)N=c3s/c(=C/c4ccc5c(c4)OCO5)c(=O)n32)cc1 (stereo not drawn),-4,-19,-7,5,7
COc1ccccc1CC(=O)Nc1ccc(-c2noc(COc3ccc(Br)cc3)n2)cc1,7,-8,-50,-10,50*
Cc1ccccc1-c1nc(CN2CCC(C(=O)NCCC3=CCCCC3)CC2)c(C)o1,93*,0,2,-93,-3
Cc1csc(NC(=O)CSc2ncnc3c2cnn3-c2ccccc2Cl)n1,13,-7,-5,-14,5
Cc1cc(C)n(-c2nc3ccccc3nc2N2CCCC2)n1,2,80*,-6,-2,6
COc1ccccc1CC(=O)Nc1ccc(-c2noc(COc3cccc(C)c3C)n2)cc1,-1,-21,8,4,-9
O=C(NS(=O)(=O)c1ccccc1)c1ccccc1O,7,-19,-31,-7,31
COc1ccc(C2N(c3cc(Cl)ccc3OC)C(=O)C3CCCN32)cc1OC (stereo not drawn),-14,-7,-19,12,19
CC(=O)N(c1cccc(Br)c1)C1C=CS(=O)(=O)C1 (stereo not drawn),6,-16,-4,-4,4
COc1ccc2occ(C(C)=O)c2c1,0,-24,-26,3,25
CN(CCC#N)CC(=O)Nc1ccc(NC(=O)CN(C)CCC#N)cc1,9,-74,-2,-8,2
O=C(Nc1ccc2nc(-c3cccs3)[nH]c2c1)c1cccs1,-2,90*,6,1,-6
O=C(NCc1ccc2c(c1)OCO2)C1CCN(Cc2cnn(-c3ccccc3)c2-n2cccc2)CC1,84*,-16,-11,-84,11
CCNC(=O)CN(Cc1ccccc1)S(=O)(=O)c1ccccc1,nt,10,36*,nt,-35
c1ccc(-n2c(Cc3cn4ccsc4n3)nnc2N2CCOCC2)cc1,-11,-2,6,11,-6
CC(=O)C1=C(O)C(=O)N(CCCn2ccnc2)C1c1ccc(C)cc1 (stereo not drawn),6,-4,4,-6,-4
CC(=O)Nc1ccc(S(=O)(=O)N2CCc3c(Cl)cccc3C2)cc1,7,0,10,-7,-10
COc1ccc(C2C3=C(CC(C)(C)CC3=O)Nc3c2c(=O)[nH]c(=O)n3Cc2ccccc2)cc1 (stereo not drawn),0,2,-102,0,102*
Cc1c(C(=O)OC(C)C)[nH]c2c1C(=O)CC(C)(C)C2,2,87*,96*,0,-96
COc1cccc(CSc2nc3ccccc3cc2C=O)c1,-18,72*,43*,18,-43
Cc1ccc(C(=O)C2(C)C3c4cc(Br)ccc4OC(=O)C32C(=O)c2ccco2)cc1 (stereo not drawn),-15,-10,-16,17,16
O=C(COc1ccccc1)Nc1ccccc1N1CCN(c2ccccc2)CC1,-2,0,-42,5,42*
Clc1cc(Br)ccc1OCCOCCN1CCOCC1,-4,-34,11,2,-11
